Screens: PubChem, National Center for Advancing Translational Sciences (NCATS)
The list is not random: actives were taken first. Their share in the collection is about 9.2%.
SMN2 splice enh = qHTS Assay for Enhancers of SMN2 Splice Variant Expression. 2.8% of 210,000 active. Potency, µM (series often up to 46.1 µM), usual class: activators. HEK293 SMN2-luciferase splicing reporter, luminescence, 30-36 h; note: nearly all actives have a fitted effect of over 55% in size
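HEK293 cells carry an SMN2 […]–luciferase reporter in which exon 7 inclusion puts luciferase in frame. Cells were plated 10-12 h before compound addition, then incubated 30-36 h at 37C. ONE-Glo luminescence was read; sodium butyrate at 4.5 mM final served as control.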
ELG1 genotox = qHTS screen for small molecules that induce genotoxicity in human embryonic kidney (HEK293T) cells expressing luciferase-tagged ELG1; Potency, µM (top dose mostly 46 µM), hits mostly activators; 1.3% of 330,000 active; HEK293T ELG1-luciferase reporter, luminescence, 16 h; note: nearly all actives have a fitted effect of over 60% in size
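DMSO vehicle served as control against compound-treated ELG1-luciferase HEK293T cells; exposure lasted 16 hr at 37 °C and 5% CO2, followed by ONE-Glo luminescence detection after 30 min.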
Rab9 promoter act = qHTS Assay for Rab9 Promoter Activators; Huh7 Rab9 promoter-luciferase reporter, luminescence, 24 h; Potency, µM (series often up to 9.22 µM), hits mostly activators; 2.8% of 320,000 active; AID 485297, 2010; note: nearly all actives have a fitted effect of over 60% in size
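Huh7 cells stably carrying Rab9 promoter–luciferase reporter, plated 1500 cells/well, compound added after 2 h and incubated 24 h at 37 °C; luciferase luminescence then read after 10 min with detection reagent.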
NPC1 prom act = qHTS Assay for NPC1 Promoter Activators | Huh7 NPC1 promoter luciferase reporter, 24 h | Potency, µM (highest dose often 9.22 µM), hits mostly activators | 2.4% of 320,000 active | AID 485313, 2010; note: nearly all actives have a fitted effect of over 60% in size
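Stable NPC1-promoter luciferase Huh7 line; cpd (DMSO) 24 h, 37 °C, 5% CO2; Amplite luciferase reagent 10 min RT; luminescence readout. qHTS format.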
ELG1 repair inh = qHTS screen for small molecules that inhibit ELG1-dependent DNA repair in human embryonic kidney (HEK293T) cells expressing luciferase-tagged ELG1; HEK293T ELG1-luciferase reporter, luminescence, 16 h; DNA damage induced by 5-fluorouridine; AID 504467, 2011; 2.3% of 330,000 active; Potency, µM (titrated, usually from 46.1 µM), hits mostly inhibitors; note: nearly all actives have a fitted effect of over 55% in size
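Cells (2,000 per well) received 5-fluorouridine plus test compound or DMSO and were incubated 16 hr at 37 °C, 5% CO2. Luciferase activity was read by luminescence 30 min after ONE-Glo addition; signal suppression marked inhibition of damage-induced ELG1 function.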
FLuc modulator = qHTS profiling assay for firefly luciferase inhibitor/activator using purifed enzyme and Km concentrations of substrates (counterscreen for miR-21 project); purified FLuc, Km substrates, luminescence inhibition; Luciferin 4-monooxygenase (Photinus pyralis), P08659; 6.9% of 360,000 active; AID 588342, 2011; Potency, µM (titrated, usually from 57.5 µM), most hits filed as inhibitors; note: nearly all actives have a fitted effect of over 55% in size
Target sequence (P08659 whole entry, looked up): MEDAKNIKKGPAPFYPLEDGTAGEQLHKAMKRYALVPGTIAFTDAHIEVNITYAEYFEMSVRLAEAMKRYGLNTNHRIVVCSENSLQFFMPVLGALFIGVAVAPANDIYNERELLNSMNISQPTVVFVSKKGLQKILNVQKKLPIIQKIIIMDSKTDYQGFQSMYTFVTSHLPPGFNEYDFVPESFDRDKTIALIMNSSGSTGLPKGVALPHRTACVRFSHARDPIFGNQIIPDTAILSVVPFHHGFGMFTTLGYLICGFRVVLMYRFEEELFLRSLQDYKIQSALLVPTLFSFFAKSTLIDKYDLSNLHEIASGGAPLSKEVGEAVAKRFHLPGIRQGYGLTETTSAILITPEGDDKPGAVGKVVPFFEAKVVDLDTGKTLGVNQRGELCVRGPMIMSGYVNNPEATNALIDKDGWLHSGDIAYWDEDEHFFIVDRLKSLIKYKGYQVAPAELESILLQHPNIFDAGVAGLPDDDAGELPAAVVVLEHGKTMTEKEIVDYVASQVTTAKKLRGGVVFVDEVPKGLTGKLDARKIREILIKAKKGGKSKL
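Purified P. pyralis luciferase, 10 nM final, with Km-level 10 uM D-luciferin and 10 uM ATP in 50 mM Tris acetate pH 7.5, 10 mM Mg acetate, 0.01% Tween-20, 0.05% BSA; 6-point qHTS titration about 60 µM downward; luminescence read.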
Numbers stand for hits; . = inactive; ? = inconclusive; / = not tested or not shown; [ ] = remark or other dose. Calls come from the whole dose curve; as a rule, active = well fitted curve in the direction sought with a large enough effect; inconclusive = small, poorly fitted or top-dose-only effect, or another doubt; inactive = no such curve, though single readings can be large; an effect the other way counts as inactive or inconclusive.

SMILES	SMN2 splice enh	ELG1 genotox	Rab9 promoter act	NPC1 prom act	ELG1 repair inh	FLuc modulator
Cc1ccc(/C=N/Nc2ccc3ccccc3n2)o1	1.1µM	?	0.13µM	0.71µM	?	0.48µM
Nc1ccccc1C(=O)Nc1cccc(C(=O)O)c1	.	.	2.2µM	?	.	2.7µM
CCCCCc1ccc(OCCC[n+]2ccccc2)c(CCCCC)c1	/	.	.	.	?	.
CCC(NS(=O)(=O)c1cccs1)c1ccc(C)cc1 (stereo unspecified)	/	.	.	.	.	.
CC(=O)Nc1cccc(C(=O)/C=C/c2ccc(/C=C/C(=O)c3cccc(NC(C)=O)c3)cc2)c1	.	.	.	.	?	.
Cc1ccc(-c2c(C)sc(=NC(=O)c3ccco3)n2C)cc1	?	.	2.5µM	1.6µM	?	0.95µM
CCOc1[nH]n(-c2ccccc2)c(=O)c1C=Nc1ccc(OC)cc1	.	.	.	.	?	?
Nc1c(C(=O)NC2CC2)c2nc3ccccc3nc2n1-c1ccc2c(c1)OCO2	.	.	.	.	16µM	.
Cn1c(N=NC(=O)c2ccccc2)c(O)c2ccccc21	1.3µM	?	0.56µM	0.71µM	?	0.85µM
COc1ccc(-c2cc(=O)oc3cc(OCC(=O)Nc4ccc(CCO)cc4)ccc23)cc1	/	.	.	.	.	.
O=C(c1cc(-c2ccc(Br)cc2)on1)N1CCOCC1	/	3.7µM	0.32µM	0.32µM	?	1.9µM
CN1CCCC1CCNc1ccc2c(=O)c3ccccc3oc2c1 (stereo unspecified)	/	?	?	?	?	10.7µM
CCc1ccccc1-n1c(SCC(=O)Nc2ccc3c(c2)OCCO3)nc2[nH]ncc2c1=O	.	?	.	.	?	16.9µM
NC(=O)c1cccc2c3c([nH]c12)CCCC3	.	.	.	.	?	24µM
Cc1cc(C)c(NC(=O)COC(=O)Cc2cccs2)c(C)c1	/	.	.	.	.	.
Cc1occc1C(=O)N/N=C/c1ccc2c(c1)OCO2	/	?	0.355µM	0.501µM	?	3.79µM
Cc1nc(-c2ccncc2)sc1C(=O)Nc1ccc(Br)cc1	.	.	.	.	.	.
COC(=O)c1ccc2c(c1)N(C)S(=O)(=O)c1cnc(SCC(=O)C(C)(C)C)nc1-2	/	.	.	.	16µM	.
CNc1ccccc1C(=O)OCC(=O)c1ccccc1	?	.	.	.	?	7.6µM
COc1cccc(N/N=C/c2cccc(Br)c2O)c1	/	?	?	?	?	6.7µM
CCOc1ccc(N=CC2=C(O)CC(C)(C)CC2=O)cc1	.	?	.	.	?	24µM
CC1(c2nnc(-c3ccncc3)o2)CC(c2ccc(F)cc2)=NO1 (stereo unspecified)	/	.	.	.	?	.
Cc1ccc(S(=O)(=O)Nc2ccc3c(c2)n(C)c(=O)n3C)cc1	/	?	.	.	?	.
COCCOC(=O)c1[nH]c2c(c1C)C(=O)C(C(=O)OC)C(C)C2 (stereo unspecified)	11µM	16µM	3.5µM	?	?	9.5µM
Cc1cccn2c(=O)c3cc(C(=O)Nc4ccc(Cl)c(Cl)c4)sc3nc12	.	/	/	/	/	.
SMILES	SMN2 splice enh	ELG1 genotox	Rab9 promoter act	NPC1 prom act	ELG1 repair inh	FLuc modulator
Cc1ccc2oc(C(=O)Nc3ccc(S(=O)(=O)N(C)c4ccccc4)cc3)cc(=O)c2c1	.	/	/	/	/	.
Fc1ccc([C@@H]2Nc3ccccc3[C@@H]3C=CC[C@@H]32)cc1	.	/	/	/	/	?
COc1ccc(CCC(=O)N2c3ccccc3CC2C)cc1 (stereo unspecified)	.	?	.	.	?	?
COCCn1c(C(F)(F)F)ccc(NC(=O)c2ccccc2)c1=O	/	7.3µM	1.3µM	1.4µM	?	7.6µM
Cc1ccc(/C=N/NC(=O)c2ccccn2)s1	3.98µM	?	0.501µM	1.26µM	?	?
C/C(=C\C(=O)Nc1nccs1)c1ccccc1	?	/	/	/	/	9.5µM
COc1ccc(NC(=O)c2cccnc2Cl)c(S(=O)(=O)N2CCOCC2)c1	.	.	.	.	.	.
O=C(N1CCOCC1)N1CCN(c2nc(-c3ccccc3)cs2)CC1	.	.	?	.	.	21µM
O=C(c1cnccn1)N1CCC[C@@]2(CCN(Cc3ccccc3)C2)C1	.	/	/	/	/	/
Cc1ccc(-c2nnc(NC3CCCCC3)c3ccccc23)cc1S(=O)(=O)N1CCN(C)CC1	.	.	.[1.84 µM]	.	23.1µM	.
COC(=O)[C@H](CCSC)NC(=O)c1cccnc1SC	/	.	.	.	.	.
Cc1cccc(NC(=O)CSc2nnc3[nH]c(=O)cc(-c4ccccc4)n23)c1C	/	/	/	/	/	3µM
CCc1ccc(/C=N/NC(=O)c2cc(C3CC3)nc3ccc(Br)cc23)s1	.	.	.	.	7.31µM	.
N#Cc1c(/N=C/c2ccco2)sc2c1CCCCC2	.	?	3.5µM	0.79µM	?	0.17µM
O=C(NC(=S)Nc1ccccc1O)c1ccc(Cl)cc1Cl	.	?	?	?	?	19µM
Cc1occc1C(=O)N/N=C/C=C/c1ccccc1[N+](=O)[O-]	.	.	.	.	.	?
O=c1c2c(nc3cc(-c4ccccc4Cl)[nH]n13)CCS2	16µM	?	3.5µM	?	?	8.5µM
CCOC(=O)C1=C(O)/C(=C/c2ccc(OCC(=O)O)c(OCC)c2)SC1=Nc1ccccc1	.	.	.	.	.	.
CC(C)(C)C1CCC(C(=O)Nc2ccccc2N2CCOCC2)CC1 (stereo unspecified)	/	.	.	.	.	/
Cc1nn(C)c2c1c(-c1ccccc1)cc(=O)n2CC(=O)Nc1ccccc1C(F)(F)F	/	/	/	/	/	.
CCN(CC)c1ccc(Nc2cc3n(c(=O)n2)CCc2cc(OC)c(OC)cc2-3)cc1	/	.	.	.	5.2µM	24µM
CNc1ccccc1C(=O)OCC(=O)c1ccc(F)cc1	.	.	.	.	?	5.4µM
COc1ccc(/C(C)=N/Nc2cccc(C(=O)O)c2)cc1OC	10µM	5.2µM	1.1µM	1µM	?	3.8µM
COc1cccc(-c2cc(C(=O)NN3CCOCC3)c3ccccc3n2)c1	.	.	.	.	.	.
COc1cccc(-c2cc(C(=O)N3CCN(c4ncccn4)CC3)c3ccccc3n2)c1	35.5µM	.	.	.	?	?
SMILES	SMN2 splice enh	ELG1 genotox	Rab9 promoter act	NPC1 prom act	ELG1 repair inh	FLuc modulator
O=C(c1cnn(C(=O)COc2ccc(Cl)cc2)c1)c1ccccc1O	.	.	.	.	?	.
Cc1cc(C)c(/C=C/c2onc(C)c2S(=O)(=O)N2CCC(C(=O)NCCc3ccccc3)CC2)c(C)c1	/	/	/	/	/	.
O=C(N/N=C/c1cc(Cl)cc(Cl)c1O)c1ccncc1	/	.	.	.	?	.
NS(=O)(=O)c1ccc(N/C=C\C(=O)c2ccc3ccccc3c2)cc1	.	.	.	.	.	.
CC(Sc1nc2ccccc2c(=O)n1C)C(=O)Nc1ccc2c(c1)OCCO2 (stereo unspecified)	/	.	.	.	.	.
Cc1cc(C)cc(NC(=O)COC(=O)Cc2ccccc2F)c1	/	.	.	.	.	/
CCN1C(=O)C2(c3ccccc31)c1c(oc3ccc(C)cc3c1=O)C(=O)N2CCCOC(C)C (stereo unspecified)	.	/	/	/	/	.
Cc1ccc(NS(=O)(=O)c2ccccc2F)cc1S(=O)(=O)N1CCCCCC1	/	.	.	.	.	.
